Drawing on PubChem BioAssay (NCATS), this text covers Potency and viability for 16 compounds.

The nature of assay [1]: Quantitative High-Throughput drug screen in 47 multiple myeloma cell lines against the NCATS MIPE library collection: MM1R_ATCC cell viability assay (AID 1918981). Further: nearly all actives have a fitted effect of over 35% in size. In outline:
(§1)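 MIPE 4.0 approved/investigational drugs; 500 cells/well; 48 h 37 °C humidified 5% CO2; CTG luminescence readout; DMSO = 100%, media = 0% viability.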

The nature of assay [2]: Quantitative High-Throughput drug screen in 47 multiple myeloma cell lines against the NCATS MIPE library collection: LP1_DSMZ cell viability assay (AID 1918982). Further: nearly all actives have a fitted effect of over 35% in size. In outline:
as §1

A short description of assay [3]: Quantitative High-Throughput drug screen in 47 multiple myeloma cell lines against the NCATS MIPE library collection: KMS28PE_JCRB cell viability assay (AID 1918983). Further: nearly all actives have a fitted effect of over 35% in size. In outline: as §1
Assay [4] in a line: Quantitative High-Throughput drug screen in 47 multiple myeloma cell lines against the NCATS MIPE library collection: L363_DSMZ cell viability assay (AID 1918984). Further: nearly all actives have a fitted effect of over 40% in size. The method in brief:
as §1

Assay [5] in a line: Quantitative High-Throughput drug screen in 47 multiple myeloma cell lines against the NCATS MIPE library collection: KMS34_JCRB cell viability assay (AID 1918985). Further: nearly all actives have a fitted effect of over 40% in size. The method in brief:
as §1

Assay [6] in a line: Quantitative High-Throughput drug screen in 47 multiple myeloma cell lines against the NCATS MIPE library collection: OCIMY7_PLB cell viability assay (AID 1918987). Further: nearly all actives have a fitted effect of over 65% in size. The note with it: OCI-MY7 myeloma viability, CellTiter-Glo ATP, 48 h; viability (% of DMSO): at 45.8 µM (top of the series). In outline:
as §1
Background: Cellular ATP, detected with luciferase, serves as a proxy for viable cell number.

Assay [7] can be described thus: Quantitative High-Throughput drug screen in 47 multiple myeloma cell lines against the NCATS MIPE library collection: OCIMY5_PLB cell viability assay (AID 1918988). Further: nearly all actives have a fitted effect of over 65% in size. The method in brief:
as §1

A short description of assay [8]: Quantitative High-Throughput drug screen in 47 multiple myeloma cell lines against the NCATS MIPE library collection: OPM1_PLB cell viability assay (AID 1918989). Further: nearly all actives have a fitted effect of over 40% in size. The method in brief:
as §1

Assay [9] can be described thus: Quantitative High-Throughput drug screen in 47 multiple myeloma cell lines against the NCATS MIPE library collection: SKMM1_PLB cell viability assay (AID 1919863). Further: nearly all actives have a fitted effect of over 35% in size. The note with it: SKMM1 myeloma viability, CellTiter-Glo ATP, 48 h; viability: stronger effect = lower value. In outline:
as §1

The nature of assay [10]: Quantitative High-Throughput drug screen in 47 multiple myeloma cell lines against the NCATS MIPE library collection: MM1S_ATCC cell viability assay (AID 1918980). Further: nearly all actives have a fitted effect of over 45% in size. In outline:
as §1

Inconclusive results are not listed. A number with no mark means an inactive call. Active and inactive are the calls of the source. The call rests on the fitted dose curve; in most records, active means well fitted cell-killing curve with a large enough effect; inconclusive means small, poorly fitted or top-dose-only effect, or effect the other way; inactive means no such curve, though single readings can be large or run the other way.

Usually viability stands for a read-out of living cells in per cent, often relative to untreated cells.
Potency means the concentration at half of the fitted maximal effect.

As to `CC(C)(O)Cn1c(NC(=O)c2ccc(-c3cn[nH]c3)s2)nc2cc(CN3CCOCC3)ccc21`, the Potency in [1] is 1660 nM (active); in assay [2], 1870 nM (active); in assay [3], 1480 nM (active); in [4], 662 nM (active); in assay [5], 1320 nM (active); in assay [6], 332 nM (active). The figures for the Potency in assay [7], in assay [8] and in assay [9] were 1320 nM (active), 743 nM (active) and 2960 nM (active), respectively.
On to `C[C@@H]1[C@H](C)CC[C@]2(C(=O)O)CC[C@]3(C)C(=CC[C@@H]4[C@@]5(C)C[C@@H](O)[C@H](O)[C@@](C)(CO)[C@H]5CC[C@]43C)[C@@H]12`, for which the Potency result in assay [1], in [2], in assay [3] and in [5] was “inactive” each time.
On to `CC(C)(C)[N+]([O-])=Cc1ccc(S(=O)(=O)O)cc1S(=O)(=O)O`, for which the Potency result in assay [1], in [2], in [3], in [4] and in assay [8] was “inactive” in each case. Besides, the viability in [9] is 115%.
For `CCOC(=O)[C@H](CCc1ccccc1)N[C@@H](C)C(=O)N1[C@@H](C(=O)O)C[C@H]2CCC[C@@H]21`, the Potency in assay [1] was 16600 nM (active); in assay [2], 20900 nM (active); in assay [3], 23500 nM (active); in assay [4] it was 7430 nM (active); in assay [5], 26400 nM (active); in [7], 14800 nM (active).
As to `C[N+]1(C)[C@@H]2C[C@@H](OC(=O)C(O)(c3cccs3)c3cccs3)C[C@H]1[C@@H]1O[C@@H]12`, the Potency entry in [1], in assay [2], in assay [3], in [4], in assay [7] and in assay [8] was “inactive” each time.
With `OCCNC1CCCc2c1[nH]c1ccc(-c3ccccc3)cc21` (configuration not stated), the Potency in assay [1] was 20900 nM (active); in [2] it was 23500 nM (active); in assay [3] it was 23500 nM (active); in [4], 9350 nM (active); in assay [6] it was 20900 nM (active); in assay [7], 18700 nM (active). In addition, the Potency was 8330 nM (active) in [8] and 26400 nM (active) in assay [9].
As to `Cn1cc(C2=C(c3c4n(c5ccccc35)CCC(CN)C4)C(=O)NC2=O)c2ccccc21` (configuration not stated), the Potency in assay [1] was 11800 nM (active); in assay [2], 10500 nM (active); in assay [3], 18700 nM (active); in assay [4], 7430 nM (active); in assay [6], 7430 nM (active); in assay [7] it was 8330 nM (active). The values for the Potency in [8] and in assay [9] were 7430 nM (active) and 20900 nM (active), respectively.
On to `Cc1ccc2nc(NCCN)c3ncc(C)n3c2c1`, for which the Potency in [1] was 3320 nM (active); in assay [2], 2640 nM (active); in [3], 4180 nM (active); in assay [5], 8330 nM (active); in assay [6] it was 6620 nM (active); in assay [7], 1320 nM (active). The Potency was 13200 nM (active) in [8] and 4690 nM (active) in assay [9].
Regarding `C=C[C@@H]1CN2CCC1C[C@H]2[C@H](O)c1ccnc2ccc(OC)cc12` (some centres not stated), the Potency entry in assay [1], in assay [2], in assay [3], in assay [4] and in assay [8] was “inactive” each time. Further, the viability in assay [9] is 93.1%.
With `O=C(O)c1ccc(Nc2ncc3c(n2)-c2ccc(Cl)cc2C(c2c(F)cccc2F)=NC3)cc1`, the results for the Potency in assay [10], in assay [6] and in assay [8] were 18700 nM (active), 209 nM (active) and 5900 nM (active), respectively.
With `C#C[C@]1(O)CC[C@@H]2[C@@H]3CCC4=CC(=O)CC[C@@H]4[C@H]3CC[C@@]21CC`, the Potency result in assay [1], in assay [2], in assay [3], in assay [5] and in assay [6] was “inactive” in each case. In addition, the Potency in [4] is 8.3 nM (active); in assay [7], 18700 nM (active).
For the compound `CC(=O)OCC(=O)[C@@]1(O)CC[C@H]2[C@@H]3CCC4=CC(=O)CC[C@]4(C)[C@@H]3C(=O)C[C@@]21C`, the Potency result in assay [1], in [2], in assay [3], in [4], in assay [5] and in assay [7] was “inactive” throughout. For the same compound, the viability in assay [9] is 120%.
As to `CC(C)N(CC[C@H](c1ccccc1)c1cc(CO)ccc1O)C(C)C`, the Potency result in [1], in [2], in assay [3], in assay [4] and in assay [5] was “inactive” throughout.
`C=Cc1c(C)c2cc3nc(cc4[nH]c(cc5nc(cc1[nH]2)C(C)=C5CCC(=O)O)c(CCC(=O)OC)c4C)[C@@]1(C)C3=CC=C(C(=O)OC)[C@H]1C(=O)OC`: the Potency in assay [1] is 93.5 nM (active); in assay [2] it was 1050 nM (active); in assay [3], 743 nM (active); in [4] it was 526 nM (active); in assay [5], 743 nM (active); in assay [6], 662 nM (active). The Potency was 41.8 nM (active) in [7] and 743 nM (active) in assay [9].
As for `Cn1cc(CNCC2CCN(c3ncc(C(=O)NO)cn3)CC2)c2ccccc21`, the Potency in assay [1] is 14.8 nM (active); in assay [2], 41.8 nM (active); in assay [3] it was 29.6 nM (active); in assay [4], 26.4 nM (active); in assay [5], 18.7 nM (active); in assay [6], 33.2 nM (active). In addition, the Potency is 16.6 nM (active) in [7], 11.8 nM (active) in [8] and 59 nM (active) in assay [9].
As to `CCNC(=O)Nc1ccc(-c2nc3c(c(N4CCOC[C@H]4C)n2)CCN(C2COC2)C3)cc1`, the Potency in assay [1] is 1050 nM (active); in [2], 37.2 nM (active); in assay [3], 833 nM (active); in assay [4] it was 209 nM (active); in [5], 1050 nM (active); in assay [8], 1180 nM (active). Moreover, in assay [9], the Potency was 935 nM (active).
